Assay [1] in a line: ATG_DR4_LXR_CIS: Attagene CIS-FACTORIAL HepG2 Assay for human Liver X Receptor (LXR), DR4 submotif (AID 2282929). Conditions: HepG2 Attagene DR4 cis-reporter, mRNA transcription; AC50: actives raise or lower the signal unless noted; outcome: actives raise or lower the signal unless noted. In outline: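 HepG2 cells transiently transfected with cis-promoter-driven multiplexed reporter units (DR4 element) were dosed for 24 h. Reporter mRNA was quantified by RT-PCR, fluorescent primer extension, HpaI digestion and capillary electrophoresis; bidirectional fitting versus DMSO baseline.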

The target in assay [2] is Aryl hydrocarbon receptor (Homo sapiens) (UniProt P35869). Briefly: ATG_Ahr_CIS: Attagene CIS-FACTORIAL HepG2 Assay for human Aryl Hydrocarbon Receptor (Ahr) (AID 2282930). The note with it: HepG2 AhR cis-factorial reporter transcription; actives raise or lower the signal. In outline: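 HepG2 cells transiently transfected with cis-element-driven multiplexed reporter transcription units; endogenous transcription factor activity measured as reporter mRNA 24 h after dosing. RT-PCR, 6-FAM labelling, HpaI digestion, capillary electrophoresis; bidirectional fitting versus DMSO baseline.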

The nature of assay [3]: ATG_AP_1_CIS: Attagene CIS-FACTORIAL HepG2 Assay for human Activator Protein 1 (AP-1) (AID 2282931). The note with it: HepG2 Attagene cis-factorial AP-1 reporter mRNA; actives raise or lower the signal. The method in brief: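 HepG2 cells transiently transfected with cis-element-driven multiplex reporter units; 24 h compound exposure. Reporter mRNA quantified by RT-PCR, FAM-labelled fragments resolved by capillary electrophoresis; bidirectional fit versus DMSO baseline.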

Assay [4] can be described thus: ATG_AP_2_CIS: Attagene CIS-FACTORIAL HepG2 Assay for human Activator Protein 2 (AP-2) (AID 2282932). The note with it: HepG2 AP-2 cis-reporter, Attagene transcription factor profiling; AC50: actives raise or lower the signal unless noted; outcome: actives raise or lower the signal unless noted. The method in brief: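 Cells (HepG2) transfected with promoter-driven reporter constructs, treated 24 h. Total RNA reverse-transcribed, reporter cDNA PCR-amplified, FAM-labelled by primer extension, digested, resolved by capillary electrophoresis. Activity fitted both directions versus DMSO.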

Assay [5] is described as follows: ATG_BRE_CIS: Attagene CIS-FACTORIAL HepG2 Assay for human Bone Morphogenetic Protein (BMP) Response Element (BRE) (AID 2282933). The note with it: HepG2 BMP response element reporter, Attagene transcription factor profiling; actives raise or lower the signal. The method in brief:
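Fluorescence-labelled reporter cDNA fragments, separated by capillary electrophoresis, gave the signal for this component of a 52-readout multiplex. HepG2 cells were transfected, exposed to chemicals for 24 h, and compared with DMSO using bidirectional fitting.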

Assay [6] deals with Retinoic acid receptor alpha (Homo sapiens) (UniProt P10276). Briefly: ATG_DR5_RAR_CIS: Attagene CIS-FACTORIAL HepG2 Assay for human Retinoic Acid Receptor Alpha (RARE), DR5 submotif (AID 2282934).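 As to AC50: reporter responds to endogenous RAR alpha beta and gamma in HepG2 not RARA alone.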 Conditions: HepG2 Attagene cis-factorial RARE DR5 reporter, mRNA; actives raise or lower the signal. In outline:
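HepG2 cells transiently transfected with multiplexed reporter units under cis (DR5 RARE) promoters, so endogenous transcription factor activity is measured. After 24 h compound exposure, reporter mRNA is quantified by RT-PCR with fluorescent labelling and capillary electrophoresis; bidirectional fitting versus DMSO.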

Assay [7] concerns the target Transcription factor E2F1 (Homo sapiens) (UniProt Q01094). Briefly: ATG_E2F_CIS: Attagene CIS-FACTORIAL HepG2 Assay for human E2F Transcription Factor 1 (AID 2282935). Conditions: HepG2 Attagene cis-reporter, E2F reporter RNA transcripts; actives raise or lower the signal. In outline:
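First, HepG2 cells were transfected with reporter transcription units. Next, they were dosed for 24 h. Then RNA was isolated, converted to cDNA, PCR-amplified, FAM-labeled, HpaI-digested and analyzed by capillary electrophoresis.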

Assay [8] in a line: ATG_E_Box_CIS: Attagene CIS-FACTORIAL HepG2 Assay for human Enhancer Box (E-box) (AID 2282936). Conditions: HepG2 E-box cis-reporter transcription, actives raise or lower the signal. In outline:
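Endogenous transcription factor activity was sensed in human HepG2 liver cells through transfected cis-promoter reporter units. After 24 h of dosing, total RNA was reverse-transcribed and reporter cDNA resolved by capillary electrophoresis.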

Assay [9] in a line: ATG_M_61_CIS: Attagene CIS-FACTORIAL HepG2 Assay for M61 Transcription Factor (Internal Marker) (AID 2282937). The note with it: HepG2 Attagene CIS-FACTORIAL M61 internal marker reporter; actives raise or lower the signal. In outline:
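HepG2 cells transiently transfected with cis-element-driven multiple reporter transcription units, dosed for 24 h. Reporter mRNA measured by RT-PCR, 6-FAM primer-extension labelling, HpaI digestion and capillary electrophoresis; bidirectional fit versus DMSO baseline.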

The nature of assay [10]: ATG_EGR_CIS: Attagene CIS-FACTORIAL HepG2 Assay for human Early Growth Response 1 (EGR1) (AID 2282938). Conditions: HepG2 Attagene CIS-FACTORIAL EGR reporter mRNA; actives raise or lower the signal. The method in brief: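 HepG2 cells transiently transfected with cis-promoter-driven multiplexed reporter transcription units; reporter mRNA measured 24 h after compound dosing by RT-PCR, 6-FAM primer extension, HpaI digestion and capillary electrophoresis. Bidirectional fit versus DMSO baseline.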

A short description of assay [11]: ATG_M_19_CIS: Attagene CIS-FACTORIAL HepG2 Assay for M19 Transcription Factor (Internal Marker) (AID 2282939). The note with it: HepG2 Attagene CIS-FACTORIAL M19 internal marker reporter; actives raise or lower the signal. The method in brief:
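HepG2, MRTU transient transfection, 24 h dosing. Total RNA → RT-PCR → 6-FAM primer extension → HpaI digest → CE fluorescence. Bidirectional curve fit, DMSO negative control.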

A short description of assay [12]: ATG_ERE_CIS: Attagene CIS-FACTORIAL HepG2 Assay for Estrogen Response Element (ERE) (AID 2282940). The note with it: HepG2 ERE cis-reporter, Attagene RNA transcript; actives raise or lower the signal. The method in brief:
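After a 24 h chemical treatment, RNA from reporter-transfected HepG2 cells is reverse-transcribed, PCR-amplified and fluorescently labelled. Fragments separated by capillary electrophoresis give reporter signal; DMSO serves as negative control.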

Assay [13] can be described thus: ATG_Ets_CIS: Attagene CIS-FACTORIAL HepG2 Assay for human Erythroblast Transformation Specific (ETS) (AID 2282941). Conditions: HepG2 ETS cis-reporter transcription; AC50: actives raise or lower the signal unless noted; outcome: actives raise or lower the signal unless noted. The method in brief:
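RT-PCR/capillary electrophoresis fluorescence read-out of reporter mRNA; HepG2 transient multi-reporter transfection; 24 h compound exposure; gain or loss of signal fitted bidirectionally relative to DMSO.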

Assay [14] can be described thus: ATG_FoxO_CIS: Attagene CIS-FACTORIAL HepG2 Assay for human Forkhead box O (FoxO) (AID 2282943). Conditions: HepG2 Attagene cis-reporter, FoxO element, mRNA; actives raise or lower the signal. The method in brief: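 HepG2 cells transiently transfected with cis-promoter-driven multiple reporter transcription units; 24 h after chemical dosing, reporter mRNA quantified by RT-PCR, fluorescent primer extension, HpaI digestion and capillary electrophoresis. Bidirectional fitting versus DMSO baseline.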

Assay [15] is described as follows: ATG_GATA_CIS: Attagene CIS-FACTORIAL HepG2 Assay for human GATA Binding Protein (AID 2282944). Conditions: HepG2 GATA cis-element reporter, Attagene multiplex mRNA; actives raise or lower the signal. The method in brief: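 Cells: HepG2, transiently transfected with cis-regulated reporter transcription units. Exposure: 24 h. Detection: RT-PCR plus capillary electrophoresis of FAM-labeled fragments. Analysis: bidirectional, DMSO as baseline.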

Assay [16] can be described thus: ATG_GLI_CIS: Attagene CIS-FACTORIAL HepG2 Assay for human Zinc Finger Protein GLI1 (AID 2282945). The note with it: HepG2, Attagene cis-factorial reporter mRNA, GLI element; actives raise or lower the signal. The method in brief: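 HepG2 cells transiently transfected with cis-promoter multiplexed reporter units report endogenous transcription factor activity. After 24 h chemical exposure, reporter mRNA was quantified by RT-PCR, 6-FAM labelling, HpaI digestion and capillary electrophoresis, with bidirectional fitting against DMSO.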

Assay [17] addresses Bile acid receptor (Homo sapiens) (UniProt Q96RI1). Briefly: ATG_IR1_CIS: Attagene CIS-FACTORIAL HepG2 Assay for human Nuclear Receptor Subfamily 1 Group H Member 4 (NR1H4), IR1 submotif (AID 2282946). The note with it: IR1 reporter transcription, actives raise or lower the signal. In outline: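 Readout: reporter transcript levels by RT-PCR with fluorescent capillary electrophoresis, from HepG2 cells transiently transfected with multiplexed cis-regulated reporters and dosed 24 h. Gain- or loss-of-signal fitted versus DMSO negative control.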

Assay [18] in a line: ATG_GRE_CIS: Attagene CIS-FACTORIAL HepG2 Assay for human Glucocorticoid Response Elements (GRE) (AID 2282947). The note with it: HepG2 GRE cis-reporter, Attagene multiplex mRNA; AC50: actives raise or lower the signal unless noted; outcome: actives raise or lower the signal unless noted. The method in brief: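 Cells (HepG2) bearing transfected cis-promoter reporter transcription units were treated with chemical for 24 hours. Reporter mRNA was measured via RT-PCR with capillary electrophoresis, and activity was fitted in both directions relative to DMSO.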

Assay [19] in a line: ATG_ISRE_CIS: Attagene CIS-FACTORIAL HepG2 Assay for human Interferon Regulatory Factor 1 (IRF1) binding to an Interferon-Stimulated Response Element (ISRE) (AID 2282948). The note with it: HepG2 ISRE cis-reporter (Attagene), mRNA transcription readout; actives raise or lower the signal. In outline:
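Read-out: fluorescent RT-PCR products resolved by capillary electrophoresis, reporting endogenous transcription factor activity via ISRE-driven reporter mRNA in transfected HepG2 cells dosed for 24 h; gain or loss fitted relative to DMSO.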

Assay [20] addresses Hepatocyte nuclear factor 3-beta (Homo sapiens) (UniProt Q9Y261). Nature of the assay: ATG_FoxA2_CIS: Attagene CIS-FACTORIAL HepG2 Assay for human Forkhead box A2 (FOXA2) (AID 2282942). The note with it: HepG2 cis-reporter transcription factor activity, 24 h; actives raise or lower the signal. In outline: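 HepG2 cells transiently transfected with multiple cis-regulated reporter transcription units, dosed for 24 h. Reporter mRNA measured by RT-PCR, 6-FAM labelling, HpaI digestion and capillary electrophoresis; bidirectional fitting against DMSO baseline.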

Active and inactive are the calls of the source. The calls were made as follows: active = hit-call score of the fitted dose curve at least 0.9, where 1 is the maximum; inactive = score below 0.9.

Sequence of Retinoic acid receptor alpha (Homo sapiens) (P10276 whole entry, looked up): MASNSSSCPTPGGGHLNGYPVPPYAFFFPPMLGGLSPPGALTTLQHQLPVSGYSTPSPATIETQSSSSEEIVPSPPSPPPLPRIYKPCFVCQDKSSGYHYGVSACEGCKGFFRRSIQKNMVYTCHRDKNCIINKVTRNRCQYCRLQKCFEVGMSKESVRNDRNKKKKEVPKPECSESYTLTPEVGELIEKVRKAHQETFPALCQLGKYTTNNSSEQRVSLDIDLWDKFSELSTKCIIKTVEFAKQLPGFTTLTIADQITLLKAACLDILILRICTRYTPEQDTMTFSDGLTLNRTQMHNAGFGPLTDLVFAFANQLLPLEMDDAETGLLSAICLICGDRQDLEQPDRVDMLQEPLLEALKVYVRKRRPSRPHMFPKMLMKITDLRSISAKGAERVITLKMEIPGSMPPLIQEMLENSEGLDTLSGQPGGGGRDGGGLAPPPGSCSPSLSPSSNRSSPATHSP
Sequence of Hepatocyte nuclear factor 3-beta (Homo sapiens) (Q9Y261 whole entry, looked up): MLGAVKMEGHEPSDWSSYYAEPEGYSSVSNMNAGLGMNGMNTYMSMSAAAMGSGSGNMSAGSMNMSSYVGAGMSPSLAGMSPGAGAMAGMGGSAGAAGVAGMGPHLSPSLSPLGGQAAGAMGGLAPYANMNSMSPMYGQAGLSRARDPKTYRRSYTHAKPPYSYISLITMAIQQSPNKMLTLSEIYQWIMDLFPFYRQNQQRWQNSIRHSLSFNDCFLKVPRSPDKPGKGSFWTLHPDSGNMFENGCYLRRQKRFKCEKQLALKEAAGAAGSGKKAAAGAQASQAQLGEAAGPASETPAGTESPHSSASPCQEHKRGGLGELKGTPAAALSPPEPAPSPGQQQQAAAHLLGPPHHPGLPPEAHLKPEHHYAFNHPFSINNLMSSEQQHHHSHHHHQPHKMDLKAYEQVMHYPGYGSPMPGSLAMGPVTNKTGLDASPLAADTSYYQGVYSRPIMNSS
Sequence of Transcription factor E2F1 (Homo sapiens) (Q01094 whole entry, looked up): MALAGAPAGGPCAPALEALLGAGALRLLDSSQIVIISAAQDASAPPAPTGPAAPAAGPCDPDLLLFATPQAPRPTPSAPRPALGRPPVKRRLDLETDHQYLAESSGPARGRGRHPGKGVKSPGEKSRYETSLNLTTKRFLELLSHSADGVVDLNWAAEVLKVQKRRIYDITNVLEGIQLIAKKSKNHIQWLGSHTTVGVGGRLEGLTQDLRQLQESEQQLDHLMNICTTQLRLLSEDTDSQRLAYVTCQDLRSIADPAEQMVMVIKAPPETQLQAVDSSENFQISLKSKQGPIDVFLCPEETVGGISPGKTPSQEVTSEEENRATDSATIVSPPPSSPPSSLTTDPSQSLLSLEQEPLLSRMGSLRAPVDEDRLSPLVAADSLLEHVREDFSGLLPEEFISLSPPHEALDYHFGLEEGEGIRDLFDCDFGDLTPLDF
Sequence of Aryl hydrocarbon receptor (Homo sapiens) (P35869 whole entry, looked up): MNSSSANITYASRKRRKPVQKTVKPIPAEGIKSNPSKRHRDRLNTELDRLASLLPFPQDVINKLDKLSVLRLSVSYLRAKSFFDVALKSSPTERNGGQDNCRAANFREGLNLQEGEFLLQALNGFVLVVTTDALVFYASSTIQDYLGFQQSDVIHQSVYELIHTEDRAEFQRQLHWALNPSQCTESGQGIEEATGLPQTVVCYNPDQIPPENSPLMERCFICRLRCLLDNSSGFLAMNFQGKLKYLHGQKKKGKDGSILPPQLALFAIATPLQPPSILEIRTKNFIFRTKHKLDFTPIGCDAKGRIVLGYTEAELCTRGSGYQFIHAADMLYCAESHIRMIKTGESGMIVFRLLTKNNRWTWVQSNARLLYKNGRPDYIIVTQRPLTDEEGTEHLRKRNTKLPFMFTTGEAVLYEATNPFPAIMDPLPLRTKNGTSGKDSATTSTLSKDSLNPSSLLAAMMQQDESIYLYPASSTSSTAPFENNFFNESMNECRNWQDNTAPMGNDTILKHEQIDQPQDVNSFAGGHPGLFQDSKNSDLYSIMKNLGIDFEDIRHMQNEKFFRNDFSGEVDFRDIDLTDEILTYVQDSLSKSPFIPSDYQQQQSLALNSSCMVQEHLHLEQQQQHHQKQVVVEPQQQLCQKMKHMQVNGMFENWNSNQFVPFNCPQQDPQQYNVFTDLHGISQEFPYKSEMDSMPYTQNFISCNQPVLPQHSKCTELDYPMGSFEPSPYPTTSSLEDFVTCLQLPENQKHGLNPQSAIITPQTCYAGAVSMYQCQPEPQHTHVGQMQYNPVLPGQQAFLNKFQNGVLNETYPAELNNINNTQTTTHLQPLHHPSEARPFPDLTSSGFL
Sequence of Bile acid receptor (Homo sapiens) (Q96RI1 whole entry, looked up): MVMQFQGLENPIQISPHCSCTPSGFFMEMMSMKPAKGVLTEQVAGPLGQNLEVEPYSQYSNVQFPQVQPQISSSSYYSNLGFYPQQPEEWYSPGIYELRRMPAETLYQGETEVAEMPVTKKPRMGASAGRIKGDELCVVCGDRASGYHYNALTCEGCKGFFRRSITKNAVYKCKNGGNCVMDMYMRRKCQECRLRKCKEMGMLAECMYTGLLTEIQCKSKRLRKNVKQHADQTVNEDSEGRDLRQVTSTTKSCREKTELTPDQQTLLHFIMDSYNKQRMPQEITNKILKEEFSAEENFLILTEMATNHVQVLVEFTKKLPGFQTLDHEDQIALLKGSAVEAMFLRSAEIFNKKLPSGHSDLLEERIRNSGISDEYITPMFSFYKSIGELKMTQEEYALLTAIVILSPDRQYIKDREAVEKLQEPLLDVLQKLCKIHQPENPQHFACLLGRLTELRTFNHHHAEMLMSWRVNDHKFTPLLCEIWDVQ

As to `Oc1ccc(Cc2ccccc2O)cc1`, the compound was classed as inactive in assay [1], in assay [2], in assay [3], in assay [4], in assay [5] and in assay [6]. The call in [7], in assay [8], in [9], in assay [10], in assay [11] and in assay [13] was inactive. Besides, the compound was called inactive in [14], in assay [15], in assay [16], in assay [17], in assay [18] and in [19]. Further, the AC50 (as a rule, the concentration at which the activity in the assay is half-maximal) in [12] is 7.8 µM (active).
Take `Cn1sccc1=O`: the AC50 in assay [1] is 74.2 µM (active); in assay [5], 34.7 µM (active); in [6], 168 µM (active); in [8], 72.4 µM (active); in assay [10] it was 165 µM (active); in [16] it was 148 µM (active). For the same compound, the AC50 in assay [19] is 163 µM (active). In addition, the compound was called inactive in assay [2], in assay [3], in assay [4], in assay [7], in [9] and in assay [11]. Further, the compound was classed as inactive in assay [12], in assay [13], in assay [20], in assay [14], in assay [15] and in assay [18].
Take `O=C1OC(=O)c2cc(-c3ccc4c(c3)C(=O)OC4=O)ccc21`: the outcome in assay [1], in assay [2], in [3], in [4], in assay [5] and in assay [6] was inactive. The call in assay [7], in assay [8], in assay [9], in assay [10], in assay [11] and in assay [12] was inactive. In addition, the outcome in [13], in [20], in assay [14], in assay [15], in assay [16] and in assay [19] was inactive.
As for `CCCCCCCCC1CCC(=O)O1` (centres undefined), the compound was classed as inactive in assay [1], in assay [2], in [3], in assay [4], in [5] and in assay [6]. The compound was classed as inactive in [7], in assay [8], in assay [9], in assay [10], in [11] and in assay [12]. Also, the compound was classed as inactive in [13], in assay [20], in [14], in [15], in [16] and in assay [19].

The values are drawn from PubChem BioAssay (EPA / NIEHS).
